Among the data in PubChem BioAssay (NCI) are growth values, retold here.

Test systems include NCI-H23 lung; NCI-H226 lung; NCI-H322M lung; HOP-62 NSCLC; NCI-H460 lung; HOP-92 NSCLC; NCI-H522 lung; A549/ATCC NSCLC; 786-0 renal; COLO 205 colon; DU-145 prostate; K-562 leukemia; MALME-3M melanoma; MDA-MB-231 breast; RXF 393 renal; SF-268 CNS; SF-295 CNS; SF-539 CNS; UACC-257 melanoma; M14 melanoma.
What all share (test): NCI-60 one-dose screen, 48 h (100 = growth as untreated, 0 = no growth, -100 = all killed)
Holding throughout (settings): 10 µM unless noted

About 83,000 compounds went through this panel and 20% of them were active in at least one assay; those are over-represented in the sample as a whole.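 Method: cells in 96-well plates; compound added at one concentration; 48 h incubation; percent growth measured; values under 10 scored active.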 A number with no mark means an inactive call. The source made the active and inactive calls.

As to `CCN(C(=O)N1CCN(c2cc3c(cc2F)c(=O)c(C(=O)O)cn3C2CC2)CC1)c1nc(-c2ccc(C)cc2)cs1`, the growth in the test on NCI-H23 lung is 6.95% (active); in the test on NCI-H226 lung, 3.21% (active); in the test with NCI-H322M lung, 10.3%; in the test on HOP-62 NSCLC, 5.92% (active); in the test on NCI-H460 lung it was 8.41% (active); in the test with HOP-92 NSCLC, -12% (active). Besides, the growth in the test on NCI-H522 lung was 3.2% (active); in the test on A549/ATCC NSCLC, 16.1%; in the test with 786-0 renal, 15.6%; in the test with COLO 205 colon, -21.2% (active); in the test with DU-145 prostate, 23.6%; with K-562 leukemia it was 16%. Further, the growth was 14.7% in the test on MALME-3M melanoma; 6.79% (active) in the test with MDA-MB-231 breast; 21.8% in the test on RXF 393 renal; 21% in the test with SF-268 CNS; -3.48% (active) in the test with SF-295 CNS; 20.2% in the test on SF-539 CNS. Besides, the growth with UACC-257 melanoma is 14.6%; in the test on M14 melanoma it was 19.6%.

Consider `Fc1ccc(CNc2c3ccccc3nc3ccccc23)cc1`, for which the growth was 31.6% with NCI-H23 lung; 51.8% in the test with NCI-H226 lung; 38.5% with NCI-H322M lung; 43% in the test on HOP-62 NSCLC; 8.85% (active) in the test with NCI-H460 lung; 17.2% in the test with HOP-92 NSCLC. Further, the growth is 52.4% in the test on NCI-H522 lung; 23.7% in the test with A549/ATCC NSCLC; 27.6% in the test with 786-0 renal; 7.53% (active) in the test on COLO 205 colon; 34.9% with DU-145 prostate; 4.79% (active) in the test with K-562 leukemia. Further, the growth in the test on MALME-3M melanoma was 25.7%; in the test on MDA-MB-231 breast it was 38.3%; with RXF 393 renal it was 0.247% (active); with SF-268 CNS, 53.3%; with SF-295 CNS it was 27.6%; in the test on SF-539 CNS, 13.1%. Further, the growth in the test on UACC-257 melanoma was 36%; in the test on M14 melanoma, 34.4%.

Regarding `COc1cc2oc(-c3cccc(NC(=O)c4ccc5c(c4)OCO5)c3)cc(=O)c2c(OC)c1OC`, the growth with NCI-H23 lung is 52.9%; in the test on NCI-H226 lung, 65.7%; in the test on NCI-H322M lung, 43.5%; with HOP-62 NSCLC, 54.4%; in the test with NCI-H460 lung, 27.2%; in the test on HOP-92 NSCLC it was -6.11% (active). The growth is 36.7% with NCI-H522 lung; 51.3% in the test with A549/ATCC NSCLC; 19.5% with 786-0 renal; 68.1% with COLO 205 colon; 52.9% with DU-145 prostate; 17.4% with K-562 leukemia. Besides, the growth is 76.4% in the test with MALME-3M melanoma; 64.3% with MDA-MB-231 breast; 46.5% with RXF 393 renal; 48.1% in the test with SF-268 CNS; 53.9% in the test on SF-295 CNS; 57% in the test on SF-539 CNS. Besides, the growth was 77.3% with UACC-257 melanoma and 49.3% with M14 melanoma.

Consider `COC(=O)c1nc(-c2ccccc2)oc1S(=O)(=O)N1CCC(C(N)=O)CC1`, for which the growth in the test on NCI-H23 lung was 90.4%; in the test on NCI-H226 lung, 85.2%; in the test on NCI-H322M lung, 93.6%; in the test with HOP-62 NSCLC it was 104%; with NCI-H460 lung, 102%; with HOP-92 NSCLC, 23.7%. The growth was 0.81% (active) in the test on NCI-H522 lung; 98.8% with A549/ATCC NSCLC; 51.9% with 786-0 renal; 20.6% in the test on COLO 205 colon; 55.1% in the test with DU-145 prostate; 14.8% in the test with K-562 leukemia. Moreover, the growth in the test on MALME-3M melanoma was 46.1%; in the test on MDA-MB-231 breast, 76%; with RXF 393 renal, 47.4%; with SF-268 CNS it was 85.9%; in the test with SF-295 CNS, 107%; with SF-539 CNS it was 63.2%. Moreover, the growth with UACC-257 melanoma is 69.2%; with M14 melanoma, 48.1%.

As for `COc1ccc(NC(=O)c2sc3nc(C)c(C(O)c4ccccc4)cc3c2N)cc1` (stereo not given), the growth in the test on NCI-H23 lung was 28.7%; in the test with NCI-H226 lung, 57.9%; in the test on NCI-H322M lung, 56.8%; in the test with HOP-62 NSCLC, 28.2%; with NCI-H460 lung, 10.1%; in the test with HOP-92 NSCLC it was 78.9%. Besides, the growth with NCI-H522 lung is 10.2%; with A549/ATCC NSCLC it was 24.9%; with 786-0 renal, 40.7%; with COLO 205 colon, -5.84% (active); in the test on DU-145 prostate, 14.1%; in the test on K-562 leukemia it was 8.04% (active). Further, the growth is 38% with MALME-3M melanoma; 27.7% in the test on MDA-MB-231 breast; -7.22% (active) with RXF 393 renal; 50.3% in the test with SF-268 CNS; 23.1% in the test on SF-295 CNS; -4.84% (active) with SF-539 CNS. Moreover, the growth in the test with UACC-257 melanoma is 64.4%; in the test with M14 melanoma, 7.65% (active).

In the case of `Cc1ncc(C(=O)Nc2ccc(CN3CCN(C)CC3)c(C(F)(F)F)c2)cc1C#Cc1cnc(N)c2ccncc12`, the growth with NCI-H23 lung is -65% (active); in the test on NCI-H226 lung, -5.01% (active); with NCI-H322M lung, -32.5% (active); with HOP-62 NSCLC, -54.8% (active); in the test on NCI-H460 lung, -65.5% (active); in the test on HOP-92 NSCLC it was -52.2% (active). Also, the growth is -79% (active) in the test with NCI-H522 lung; -40.4% (active) with A549/ATCC NSCLC; -45% (active) in the test with 786-0 renal; -84.1% (active) in the test on COLO 205 colon; -50.5% (active) in the test with DU-145 prostate; -32.5% (active) with K-562 leukemia. Also, the growth was -72.9% (active) in the test on MALME-3M melanoma; -47.9% (active) with MDA-MB-231 breast; -87.7% (active) in the test on RXF 393 renal; -37.5% (active) in the test on SF-268 CNS; -45.4% (active) with SF-295 CNS; -86.6% (active) in the test with SF-539 CNS. Besides, the growth in the test on UACC-257 melanoma is -75.2% (active); with M14 melanoma, -63.7% (active).

Consider `CCOC(=O)Cn1c(=O)c2c3ccccc3n(C)c2n2nnc(-c3ccccc3)c12`, for which the growth in the test on NCI-H23 lung was 84.8%; in the test with NCI-H226 lung it was 76.9%; with NCI-H322M lung, 120%; in the test on HOP-62 NSCLC it was 106%; with NCI-H460 lung it was 101%; in the test on HOP-92 NSCLC, 41.1%. In addition, the growth in the test on NCI-H522 lung is 86.1%; in the test with A549/ATCC NSCLC it was 159%; in the test on 786-0 renal it was 98%; with COLO 205 colon it was 116%; with DU-145 prostate, 91.8%; in the test with K-562 leukemia it was 32.8%. The growth with MALME-3M melanoma was 93.5%; in the test on MDA-MB-231 breast, 79.7%; with RXF 393 renal, 119%; in the test on SF-268 CNS it was 91%; with SF-295 CNS it was 115%; in the test on SF-539 CNS, 91.1%. Besides, the growth with UACC-257 melanoma is 109%; with M14 melanoma it was 88.1%.
